Results on 37 compounds are retold here after the supplement of paper PMC4206467.

In this assay the test system is Perkinsus marinus PRA240. Description: ATP content (proliferation) relative to DMSO control; higher = more parasite growth (less inhibition). The settings on record: 20 µM; 4 days. As for the experimental part: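 Perkinsus marinus PRA240 trophozoites (2-5x10^6 cells/ml, 100 µl, 96-well) were exposed once to MMV Malaria Box compounds at 20 µM (0.1% DMSO) in triplicate. ATP content (ATPlite bioluminescence) was read at day 4 post-exposure and normalised to DMSO + cells control wells (100% activity). Compounds were identified by joining plate and well to the Malaria Box list.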
The compound `Cc1ccccc1OCCSc1nc2ccc(NC(=O)c3cccs3)cc2s1` displayed an ATP content of 30.1%.
As to `COC(=O)c1ccc(C2C3=C(O)CC(c4ccc(F)cc4)CC3=Nc3ccccc3N2C(=O)c2ccccc2)cc1` (configuration not stated), the ATP content was found to be 105%.
Next, `COc1ccccc1N1C(=N)SC(=Cc2ccc(OCc3ccccc3F)cc2)C1=O`: 57.5%.
Turning to `CC(=O)Nc1nnc(SCc2c(C)cc(C(C)(C)C)cc2C)s1`, the ATP content was 84.2%.
For `CCOC(=O)c1cnc2ccc(Cl)cc2c1NCCCN(C)C`, the ATP content is 147%.
For the compound `COc1ccccc1CNC(=O)C1c2ccccc2C(=O)N(CC(C)C)C1c1cccs1` (configuration not stated), the ATP content stood at 111%.
`CCN1CCN(c2cc(C)c3cc(NC(=O)c4ccc(OC)c(OC)c4)ccc3n2)CC1`: the ATP content stood at 91.6%.
In the case of `OC(CNC1CCCCC1)Cn1c2ccc(I)cc2c2cc(I)ccc21` (configuration not stated) it was 4.02%; in that of `COc1cc(OC)cc(N2C(=O)N(Cc3ccc(C(C)(C)C)cc3)c3ccccc3S2(=O)=O)c1`, 130%; in that of `Cc1cccc(N2C(=O)C3C(C2=O)C2(c4ccccc4)C(=O)C3(c3ccccc3)C(c3ccc4c(c3)OCO4)=C2c2ccc3c(c2)OCO3)c1` (configuration not stated), 110%.
As to `O=C(NC(c1ccccc1)c1ccc2cccnc2c1O)c1ccccc1` (configuration not stated), the ATP content turned out to be 26.3%.
In the case of `Oc1ccc2ccccc2c1CNc1nc2ccccc2[nH]1` it was 65.9%; in that of `O=C(Nc1nc(-c2ccccn2)cs1)c1ccccc1Br`, 8.72%; in that of `O=C(Nc1ccc(CN2CCOCC2)cc1)c1ccc(-c2cc(Cl)ccc2Cl)o1`, 122%.
Regarding `Cc1ccc2cc3c(N)c4c(C)ccc(C)c4nc3nc2c1`, the ATP content was determined as 142%.
For the compound `COc1ccc(C2c3ccc4ccccc4c3Oc3ncn(CCCN(C)C)c(=N)c32)cc1` (configuration not stated), the ATP content stood at 202%.
In the case of `CCOC(=O)c1cnc2c(CC)cccc2c1O` it was 80.1%; in that of `N=c1n(CCN2CCCCC2)c2ccccc2n1CC(O)c1cccc(Br)c1` (configuration not stated), 116%.
`Oc1ccc(-c2nc(-c3ccc4oc5ccc(-c6[nH]c(-c7ccc(O)cc7)nc6-c6ccccc6)cc5c4c3)c(-c3ccccc3)[nH]2)cc1` had an ATP content of 124%.
`O=C(Nc1cccc(C2=NCCN2)c1)Nc1cccc(C2=NCCN2)c1`: the ATP content turned out to be 128%.
Next, `CCOC(=O)c1cnc2c(C)cccc2c1Nc1ccc(C(C)=O)cc1`: 122%; `COc1cccc(Cn2c(Oc3ccccc3)nc3c2c(=O)n(C)c(=O)n3C)c1`: 106%; `O=C1c2ccccc2-c2nnc(-c3ccc(Br)cc3)cc21`: 67.7%.
For the compound `CCC(O)c1ccc(Br)cc1NC(=O)c1cccc(Cl)c1` (configuration not stated), the ATP content is 127%.
In the case of `Cc1cc(N(C)C)nc(Nc2ccc(NC(=O)Nc3ccccc3)cc2)n1` it was 85.9%; in that of `Cc1ccc2nc(C)cc(Nc3cccc(C(F)(F)F)c3)c2c1`, 121%; in that of `COc1ccc(C=C2SC(Nc3ccccc3)=NC2=O)cc1`, 61.4%.
In the case of `COc1ccc(OC)c(C2C3=C(CC(C)(C)CC3=O)N(c3ccc(Cl)c(Cl)c3)C3=C2C(=O)CC(C)(C)C3)c1` it was 161%.
`CCOc1ccc(C2N(C)c3ccccc3N2C)cc1` showed an ATP content of 131%.
As for `COc1ccc(C=C2SC(Nc3ccc(F)cc3)=NC2=O)c(OC)c1`, the ATP content turned out to be 60.7%.
Regarding `COc1ccc(CNC(=O)c2cc3c(=O)n4ccccc4nc3n(CCc3ccccc3)c2=N)cc1`, the ATP content is 107%.
Compound `O=C(Nc1cccc(C(F)(F)F)c1)c1cc(Cl)ccc1O` showed an ATP content of 2.99%.
On to `COc1ccc(-c2nonc2NC(=O)c2cccc(C)c2)cc1OC`, for which the ATP content amounted to 82.6%.
With `CCN(CC)S(=O)(=O)c1ccc(-c2csc(Nc3ccc(C)c(C)c3)n2)cc1`, the ATP content worked out at 142%.
Compound `CCN(CC)CCCNc1nc(-c2ccc(Cl)cc2)nc2ccccc12` came in with an ATP content of 99.6%.
In the case of `O=C(NCC1Cc2cccc(-c3ccncc3)c2O1)c1csc2c1CCCC2` (configuration not stated) it was 114%.
Compound `O=c1nc(C=Cc2ccc(Br)cc2)oc2ccccc12` registered an ATP content of 11.1%.
